# Laboratory results from PubChem BioAssay (NCATS).
# Inconclusive results are not listed. Calls of active or inactive are those of the source. Calls follow the shape of the dose curve; as a rule, active = well fitted inhibition curve with a large enough effect; inconclusive = small, poorly fitted or top-dose-only effect; inactive = no such curve, though single readings can be large or run the other way.
# Test: Primary qHTS for small molecule stabilizers of the endoplasmic reticulum resident proteome: Secreted ER Calcium Modulated Protein (SERCaMP) assay (AID 1508630)
# Conditions: SH-SY5Y GLuc-SERCaMP (Gaussia luciferase released on ER calcium loss) secretion, thapsigargin, luminescence; series mostly up to 38.4 µM
# How it was run: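 The SH-SY5Y reporter protocol was run at 3 concentrations up to 38.3 uM (primary) or 11 concentrations (follow-up): 16 h compound, 100 nM thapsigargin for 4 h, then extracellular luciferase luminescence.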
row,SMILES,outcome
1,CN(C)C(=O)c1ccc(-c2ccc3ncnc(N(C)Cc4ccco4)c3c2)cc1,inactive
2,Cc1ccccc1-c1nccc(-n2ccnc2)n1,inactive
3,CN(C)Cc1ccccc1-c1nccc(NC2CC2)n1,inactive
4,c1ccc2c(NC3CC3)nc(-c3ccoc3)nc2c1,inactive
5,N#Cc1cccc(-c2cc(-n3ccnc3)ncn2)c1,inactive
6,CN(C)C(=O)c1ccc(-c2ccc3ncnc(Nc4ccccc4)c3c2)cc1,inactive
7,COc1cccc(-c2cncnc2NCCc2cnc[nH]2)c1,inactive
8,FC(F)(F)c1ccccc1-c1cncnc1NCCc1cnc[nH]1,inactive
9,CN(Cc1ccco1)c1ccnc(-c2ccoc2)n1,inactive
10,COc1cccc(-c2nc(NCc3cnc(C)cn3)c3ccccc3n2)c1,inactive
11,CCC(=O)O[C@@H]1CC(=O)O[C@H](C)C/C=C/C=C/[C@@H](O)[C@H](C)C[C@H](CC=O)[C@H](OC2O[C@H](C)[C@@H](O[C@H]3C[C@@](C)(O)[C@@H](OC(=O)CC)[C@H](C)O3)[C@H](N(C)C)[C@H]2O)[C@H]1OC (some centres undefined),inactive
12,c1cncc(-c2ccc3ncnc(N4CCNCC4)c3c2)c1,inactive
13,CN(C)C(=O)c1ccc(-c2cncnc2NCCN2CCOCC2)cc1,inactive
14,COc1ccc2[nH]cc(CCNc3cc(-c4ccccc4CN(C)C)ncn3)c2c1,inactive
15,COc1ccc2[nH]cc(CCNc3ccnc(-c4ccccc4C)n3)c2c1,inactive
16,CC(=O)NCCNc1nc(-c2ccc3c(c2)OCO3)nc2ccccc12,inactive
17,c1csc(CNc2nc(-c3ccc4c(c3)OCO4)nc3ccccc23)c1,inactive
18,N#Cc1cccc(-c2cc(NCc3cccnc3)ncn2)c1,inactive
19,c1ccc(Nc2ncncc2-c2ccc3c(c2)OCO3)cc1,inactive
20,COc1ccc2[nH]cc(CCNc3ncncc3-c3ccc(C(=O)N(C)C)cc3)c2c1,inactive

row,SMILES,outcome
1,c1ncc(-c2ccc3c(c2)OCO3)c(NCCc2cnc[nH]2)n1,inactive
2,Fc1ccc(Nc2nc(-c3ccoc3)nc3ccccc23)cc1,inactive
3,CCNc1ncc2nc(-c3ccc(Cl)cc3)c(=O)n(Cc3cccs3)c2n1,inactive
4,COc1ccc(CNc2ccnc(-c3cccc(NS(C)(=O)=O)c3)n2)c(OC)c1,inactive
5,COc1ccc(CNc2ccnc(-c3ccccc3Cl)n2)c(OC)c1,inactive
6,CN(C)C(=O)c1ccc(-c2nccc(NCc3cccnc3)n2)cc1,inactive
7,c1ccc(CNc2ncncc2-c2ccoc2)cc1,inactive
8,COc1ccc2[nH]cc(CCNc3ccnc(-c4ccoc4)n3)c2c1,inactive
9,Clc1ccccc1-c1nc(NCCN2CCOCC2)c2ccccc2n1,inactive
10,COCCNc1nc(-c2ccccc2C(F)(F)F)nc2ccccc12,inactive
11,CN(Cc1ccco1)c1cc(-c2cccnc2)ncn1,inactive
12,FC(F)(F)c1ccccc1-c1cc(NCc2cccs2)ncn1,inactive
13,COc1ccc2[nH]cc(CCNc3ncnc4ccc(-c5c(C)noc5C)cc34)c2c1,inactive
14,CC(=O)NCCNc1ncnc2ccc(-c3ccc(C(=O)N(C)C)cc3)cc12,inactive
15,CCNc1ncc2nc(-c3ccccc3)c(=O)n(Cc3cccc(OC)c3)c2n1,inactive
16,COCCNc1ccnc(-c2c(C)noc2C)n1,inactive
17,COc1ccc2[nH]cc(CCNc3nc(-c4ccccc4CN(C)C)nc4ccccc34)c2c1,inactive
18,NC[C@@H]1O[C@H](O[C@H]2[C@H](O)[C@H](O[C@H]3[C@@H](O)[C@H](N)C[C@H](N)[C@H]3O[C@H]3O[C@H](CN)[C@H](O)[C@H](O)[C@H]3N)O[C@@H]2CO)[C@@H](N)[C@@H](O)[C@@H]1O,inactive
19,CN(C)C(=O)c1ccc(-c2nccc(-n3ccnc3)n2)cc1,inactive
